Screening results from PubChem.
Sm TGR block: blocks Schistosoma mansoni thioredoxin glutathione reductase; Q962Y6; purified TGR, DTNB reduction, TNB absorbance 405 nm; 3% of 360,000 active; AID 485364; Potency, µM (doses to about 114 µM), without a hit: top-dose activity change, negative = inhibition, hits mostly inhibitors; further: on the % scale 0 is the no-effect control and ±100 the full control effect; nearly all actives have a fitted effect of over 60% in size
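First, TGR (20 nM dispensed) and NADPH were mixed with compound. Second, a 15 min room-temperature incubation followed. Third, further NADPH and then DTNB were added to start the reaction. Finally, TNB absorbance was monitored kinetically.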
Pf growth 96h: P. falciparum growth inhibition at 96 hour, primary screen for plastid delayed-death inhibitors | P. falciparum luciferase reporter growth, 96 h | Potency, µM (titrated, usually from 28.7 µM), without a hit: at the top dose activity change, negative = inhibition, most hits filed as inhibitors | 6.9% of 320,000 active | AID 504834; further: on the % scale 0 is the no-effect control and ±100 the full control effect
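Erythrocytes infected with luciferase-expressing P. falciparum were dispensed at 2% hematocrit and 0.05% parasitemia (final), then incubated with compounds 96 hours at 37 C in 5% CO2. Luminescence after detection reagent addition reported growth.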
Pf growth 48h: P. falciparum growth inhibition at 48 hours (one generation); P. falciparum luciferase growth in erythrocytes, 48 h; Potency, µM (titrated, usually from 28.7 µM), without a hit: top-dose activity change, negative = inhibition, actives largely listed as inhibitors; 5.9% of 310,000 active; AID 504832; further: on the % scale 0 is the no-effect control and ±100 the full control effect
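Cell-based growth assay: transgenic P. falciparum expressing firefly luciferase, cultured in red cells within RPMI 1640 containing 0.5% w/v Albumax, 24 mM bicarbonate and gentamycin. A drop in luciferase activity indicates inhibition.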
SARS PLP yeast: SARS-CoV PLP inhibition in yeast | S. cerevisiae expressing SARS-CoV PLpro, growth rescue | Potency, µM (titrated, usually from 32.9 µM), for the others: at the top dose activity, positive = growth rescue, usual class: activators | 0.19% of 330,000 active; calls by dose curve; further: 0% is about no effect; nearly all actives have a fitted effect of over 55% in size
* marks the source's active call; other numbers are inactive results; ? = inconclusive; . = not tested or not shown. This is a sample that favours compounds with a hit; in the whole collection about 12% have one here. Unless noted, the call rests on the fitted dose curve; in most records, active means well fitted curve in the direction sought with a large enough effect; inconclusive means small, poorly fitted or top-dose-only effect, or another doubt; inactive means no such curve, though single readings can be large; an effect the other way counts as inactive or inconclusive. Potency means the concentration at half of the fitted maximal effect.

SMILES	Sm TGR block	Pf growth 96h	Pf growth 48h	SARS PLP yeast
Cc1ccccc1Sc1ncnc2onc(C)c12	4%	8.3µM*	.	-6%
COC(=O)C1=C(C)N(CCCC(=O)O)C(=O)NC1c1ccc(Br)cc1 (centres undefined)	-16%	5%	6%	-1%
O=c1nccc(N/N=C/c2ccccc2O)[nH]1	11%	0.83µM*	9.3µM*	1%
COC(=O)c1cccc(C23CC4(C2)[C@H](CN(Cc2cccnc2)[C@@H]4c2ccccc2)C3c2ccccc2)c1 (some centres undefined)	?	5.9µM*	12µM*	-6%
CCN1CCN(c2ccc(NC(=O)c3ccc(OC)c(S(=O)(=O)N4CCCC4)c3)cc2)CC1	-4%	?	4%	-4%
O=C(CN1C(=O)NC2(CCCCCC2)C1=O)NCc1ccc(Cl)cc1	.	.	.	2%
Cn1c(CNc2nc3ccccc3n2CCN2CCCCC2)nc2ccccc21	-1%	2.6µM*	12µM*	-2%
COc1cccc(NC(=S)N(CCC(C)C)C2CCN(C(C)=O)CC2)c1	0%	2%	.	-1%
O=C(COC(=O)C1CCCCC1)Nc1cccc(F)c1	.	.	.	-14%
